KCNQ2 pot – enhances the rat KCNQ2 potassium channel; O88943; CHO-K1 KCNQ2, FluxOR thallium flux fluorescence; stronger effect = higher value; B-score at 10 µM; hit rate 0.54% among 310,000; AID 2239;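 active means fluorescence ratio B-score at least 3 SD of library B-scores, with initial fluorescence B-score within 3 of them, cut at about 5.3 in these data; same plate scores as AID 2156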;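 further: B-score of peak minus minimum over baseline fluorescence ratio after K+ and Tl+ stimulus; positive B-score means potentiation of KCNQ2 with more thallium influx and brighter signal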
KCNQ2 block – blocks the rat KCNQ2 potassium channel; CHO-K1 KCNQ2, FluxOR thallium flux, 20 min; stronger effect = lower value; O88943; hit rate 1.1% among 310,000; B-score at 10 µM;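 active means fluorescence ratio B-score at most minus 3 library SDs, with starting brightness B-score within 2 library SDs, cut at about -5.5 in these data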
* = called active by the depositor; i = inactive; . = no result given. An excerpt weighted towards active compounds, which were near 1.6% of everything screened.

SMILES	KCNQ2 pot	KCNQ2 block
Cc1nc(C(=O)NNC(=O)c2ccc(C(F)(F)F)cc2)cs1	0.97	i
O=C(N/N=C/c1cccc([N+](=O)[O-])c1)C1CC1c1ccccc1 (stereo not given)	15*	i
CCOc1ccc(CCn2c(-c3ccco3)nc3ccccc3c2=O)cc1OCC	-6.9	-6.9*
CCN(CC)S(=O)(=O)c1ccc(C(=O)NCC(c2ccc(OC)cc2)N2CCOCC2)cc1 (stereo not given)	1.3	i
COCCC(=O)N1CCC(Oc2ccc(C(=O)N3C[C@H]4CC[C@H]3C4)cc2)CC1	1.2	i
CCOC(=O)c1sc2nccc(N(C)C)c2c1N=CNOCc1c(F)cccc1Cl	-6.2	-6.2*
O=C(CN(C(=O)CCC(=O)Nc1ccccn1)C1CCCC1)NCc1ccc(F)cc1	0.41	i
CN(C)Cc1cc2ccccc2c2c1COC2	.	i
O=C(CSc1ncn[nH]1)N1N=C2/C(=C/c3ccccc3)CCCC2C1c1ccccc1 (stereo not given)	-5.7	-5.7*
C=C1CCN([C@@H](CC(C)C)C(=O)NCc2ccc(Cl)c(Cl)c2)S(=O)(=O)c2ccccc21	.	i
CNc1ccc(Oc2nc([N+](=O)[O-])nn2C)cc1	0.42	i
Nc1ccccc1-n1cccc1	1.1	i
CC(=O)c1cccc(NC(=O)c2ccoc2C)c1	2.1	i
CCN(CC(=O)Nc1ccccc1Br)C1CCCCC1	.	i
c1ccc(C(c2ccccc2)N2CCN(Cc3nnnn3C3CCCC3)CC2)cc1	.	i
CCCn1c(=O)c(C(=O)NCc2ccc3c(c2)OCO3)c(O)c2ccccc21	-5.9	-5.9*
Nc1ccc(S(=O)C(F)(F)F)cc1 (stereo not given)	.	i
CCOC(=O)/C(C(=Nc1ccccc1)Nc1ccccc1)=C(\C)O	.	i
CC(C(=O)NC1CCCC1)N(C(=O)Cn1nnc(-c2ccc(F)cc2)n1)c1ccccc1F (stereo not given)	.	i
Cc1c(NC(=O)COC(=O)Cc2ccc(F)cc2)c(=O)n(-c2ccccc2)n1C	0.23	i
COCCN(C(=O)COC(=O)C1(c2ccccc2)CC1)c1c(N)n(CC(C)C)c(=O)[nH]c1=O	.	i
CCOc1ccc(-c2c(C(=O)N/N=C/c3cccc(Br)c3)nnn2-c2nonc2N)cc1	.	i
CC(C(=O)Nc1ccccc1)N(C)Cc1cccs1 (stereo not given)	0.71	i
CCCn1c(C)cc(C(=O)CSc2nc3ccccc3c(=O)n2Cc2ccco2)c1C	-6	-6*
COc1ccc(NC(=O)COC(=O)CC23CC4CC(CC(C4)C2)C3)c([N+](=O)[O-])c1	-6.1	-6.1*
SMILES	KCNQ2 pot	KCNQ2 block
N#C/C(=C\c1cc(Br)ccc1F)C(=O)NC1CC1	-6.1	-6.1*
O=C(N/C(=C\c1cccc([N+](=O)[O-])c1)C(=O)N1CCOCC1)c1cccc(Br)c1	1.1	i
COc1ccc(NC(=O)c2sc3nc(N4CCOCC4)c4c(c3c2N)CC(C)(C)OC4)cc1	.	i
CC(C)NC(=O)CC(c1ccccc1)c1cc(Br)ccc1O (stereo not given)	2.8	i
CCOC(=O)c1cnc2ccc(C(=O)OC)cc2c1NCCc1ccc(OC)c(OC)c1	.	i
Cc1ccc(C2(c3ccc(C)cc3)CC2C(=O)Nc2ccc([N+](=O)[O-])cc2O)cc1 (stereo not given)	-7.8	-7.8*
Cc1cc(SCC(=O)c2cccs2)n2nc(C)c(-c3ccc(Cl)cc3)c2n1	2.4	i
Cc1cc(C)cc(N(C(=O)c2sc(C)nc2C)C(C(=O)NC(C)(C)C)c2ccncc2)c1 (stereo not given)	0.25	i
CCCCn1c(SCc2nc3ccccc3s2)nc2ccccc2c1=O	-7.8	-7.8*
O=C(/C=C/c1cccnc1)c1ccccc1O	-5.9	-5.9*
Cc1nn(C(C)(C)C)c(OC(=O)C2CCCC2)c1S(=O)(=O)c1ccccc1	-6	-6*
CC(C)C(NC(=O)c1c(F)cccc1F)C(=O)N1CCN(c2ccccc2F)CC1 (stereo not given)	.	i
COc1cccc(N2CCN(c3ncnc4c3[nH]c3ccc(F)cc34)CC2C)c1 (stereo not given)	-11	-11*
N#CCNc1ccc([N+](=O)[O-])cc1C#N	0.15	i
Cc1cc(C)cc(N(CCC#N)C(=O)COC(=O)c2nc3nc(C)cc(C)n3n2)c1	0.39	i
CCN1CCN(c2c(Cl)cccc2NC(=O)c2cc3ccccc3o2)CC1	.	i
COc1ccc(-c2csc3ncnc(N4CCN(S(=O)(=O)c5ccc(Cl)s5)CC4)c23)cc1	-7.5	-7.5*
CCOC(=O)c1cnc(-c2ccccc2)nc1C(F)(F)F	.	i
O=C(Nc1ccc(Cl)c(Cl)c1)C1C2C=CC3(O2)C1C(=O)N(CCN1CCCCC1)C3C(=O)NC1CCCCC1 (stereo not given)	.	i
Cc1cccc(S(=O)(=O)N(CC(=O)Nc2ccccc2C)Cc2ccco2)c1	-5.8	-5.8*
CCOc1ccc(NC(=O)NNC(=O)C(C)Oc2ccccc2OC)cc1 (stereo not given)	0.62	i
O=C(COC(=O)C1(c2ccc(Cl)cc2)CCCC1)Nc1ncc(C(F)(F)F)cc1Cl	.	i
CCCN(CCC)CC(O)Cn1cc(/C=C/C(=O)c2cccs2)c2ccccc21 (stereo not given)	.	i
CCOc1cc(C)c(C(C)C)cc1S(=O)(=O)n1cnc(C)c1	8.7*	i
COc1ccccc1CNC(=O)C(C)n1cccc1C(=O)c1ccccc1 (stereo not given)	-5.7	-5.7*
SMILES	KCNQ2 pot	KCNQ2 block
Cc1occc1C(=O)NNC(=O)COc1ccc(Br)cc1Br	.	i
COc1ccc(NC(=O)CN2CCC(C(=O)c3ccc(F)cc3)CC2)c(OC)c1	0.04	i
COc1cccc(/C=C(\C)C(=O)c2c(C)cc(C)[nH]c2=O)c1OC	0.2	i
NC(=O)C(c1ccc(Cl)cc1)c1ncc(C(F)(F)F)cc1Cl (stereo not given)	3.4	i
O=C(c1cccc(Br)c1)N1CCN(S(=O)(=O)N2CCCCCC2)CC1	.	i
O=[N+]([O-])c1cc(C(F)(F)F)cc([N+](=O)[O-])c1NCCN1CCNCC1	.	i
CCN(CC)c1c([N+](=O)[O-])c(=O)n(C)c2ccccc12	.	i
CCCN(CC1CC1)C(=O)COc1ccccc1C(=O)NCc1ccccc1	-7.7	-7.7*
O=[N+]([O-])c1ccc(-c2csc(N3CCc4ccccc4C3)n2)cc1	.	i
COC(=O)c1ccccc1NC(=O)CN(c1c(C)cccc1C)S(C)(=O)=O	.	i
O=C(NC(NCc1cccnc1)C(Cl)(Cl)Cl)c1cccc2ccccc12 (stereo not given)	-6.3	-6.3*
O=C(CCC1CCCCC1)NCCN1C2=NC[C@H](Cc3ccc(O)cc3)N2C[C@H]1Cc1ccc(O)cc1	0.57	i
CCN(Cc1ccccc1)C(=O)c1oc2ccc(C)cc2c1C	-5.8	-5.8*
